Assay outcomes as filed in PubChem BioAssay.
Rows were chosen to be rich in hits. Some 6.5% of all compounds tested hit in one or more screens of this group.
VACV mCherry inh = qHTS for Stage-Specific Inhibitors of Vaccinia Orthopoxvirus: mCherry Reporter Primary qHTS. AID 720579, 2013. Vaccinia virus mCherry reporter infection, fluorescence. Potency, µM (top dose mostly 36.5 µM), actives largely listed as inhibitors. hit rate 0.63% among 310,000; calls by dose curve; tested in A549 cells; note: nearly all actives have a fitted effect of over 35% in size
FMDV antiviral = High Throughput Screening for Foot and Mouth Disease Virus Antivirals; FMDV antiviral cell-based qHTS; Potency, µM (doses to about 57.9 µM), hits mostly inhibitors; hit rate 1.2% among 410,000; AID 1159524, 2015; calls by dose curve; tested in HEK293T cells; note: read-out not given here; nearly all actives have a fitted effect of over 45% in size
MARV entry inh = qHTS for inhibitors of binding or entry into cells for Marburg Virus. hit rate 1.8% among 300,000. AID 540276, 2011. Marburg virus pseudotyped entry inhibition, cell reporter. Potency, µM (doses to about 37.8 µM), actives largely listed as inhibitors; calls by dose curve; tested in HEK293 cells
HCMV inh = qHTS Assay for inhibitors of the human cytomegalovirus (HCMV). activity change, negative = inhibition, % at 57.5 µM. HFF cells, HCMV-luciferase reporter, 72 h; active compounds read low. hit rate 4.5% among 410,000. AID 1259415, 2018; in the data active = activity change below about -60%; inconclusive = no clear call, values can overlap the other calls; inactive = above about -39%
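Inhibition of viral replication was scored as loss of reporter luminescence in HFFs infected with HCMV-luciferase (MOI 1 PFU/cell) for 72 h; compounds tested at 2 doses, normalized to buffer and Salinomycin controls.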
LASV entry inh = qHTS for Inhibitors of binding or entry into cells for Lassa Virus | hit rate 1.2% among 300,000 | Potency, µM (top dose mostly 37.9 µM), usual class: inhibitors | Lassa virus pseudotype entry inhibition, cell reporter; calls by dose curve; tested in HEK293 cells; note: nearly all actives have a fitted effect of over 50% in size
VACV Venus inh = qHTS for Stage-Specific Inhibitors of Vaccinia Orthopoxvirus: Venus Reporter Primary qHTS | Vaccinia virus Venus reporter expression, fluorescence | Potency, µM (highest dose often 36.5 µM), actives largely listed as inhibitors | hit rate 0.46% among 330,000; calls by dose curve; tested in A549 cells; note: nearly all actives have a fitted effect of over 30% in size
Numbers stand for hits; [ ] = dose if it differs, or a comment.

How did CS(=O)(=O)N(Cc1ccccc1)c1ccc(C(=O)Nc2ccc(Cl)cc2)cc1 do in these assays?
VACV mCherry inh: inactive; FMDV antiviral: inconclusive; HCMV inh: -87.7; LASV entry inh: inconclusive; VACV Venus inh: inactive

What do the screens show for `Cc1cc(Oc2ccccc2)nc(C#N)n1`?
VACV mCherry inh: inactive; VACV Venus inh: inactive

What do the screens show for `Clc1nnc(N2CCCCC2)c2ccccc12`?
VACV mCherry inh: inactive; FMDV antiviral: inactive; MARV entry inh: inactive; HCMV inh: -91; LASV entry inh: inactive; VACV Venus inh: inactive

How did COc1ccc2nc(NC(=O)c3nc(S(=O)(=O)Cc4cccc(C)c4)ncc3Cl)sc2c1 do in these assays?
VACV mCherry inh: inconclusive; FMDV antiviral: inconclusive; MARV entry inh: inconclusive; HCMV inh: -99.9; LASV entry inh: inconclusive; VACV Venus inh: inconclusive

Results for CCC(CO)Oc1cc(NCc2cccc(C)c2)c2ncn(C(C)C)c2c1 (centres undefined) ?
VACV mCherry inh: inconclusive; FMDV antiviral: inactive; HCMV inh: -76; VACV Venus inh: inactive

Results for O=C([C@H]1O[C@@H](n2ccc(=O)[nH]c2=O)[C@H](O)[C@@H]1O)N1CCN(c2ccc(Cl)cn2)CC1 ?
VACV mCherry inh: inactive; FMDV antiviral: inactive; HCMV inh: inactive; VACV Venus inh: inactive

How did COCc1c(C(=O)N2CCC(c3ccccc3)CC2)cnn1-c1nccc(-c2cc(C)sc2C)n1 do in these assays?
VACV mCherry inh: 14.1µM; FMDV antiviral: inactive; VACV Venus inh: inconclusive

Results for COc1ccc(N2CC(NC(=O)/C=C\c3ccccc3)CC2=O)cc1 (centres undefined) ?
VACV mCherry inh: inactive; FMDV antiviral: inactive; HCMV inh: inactive; LASV entry inh: inactive; VACV Venus inh: inactive

Results for Cc1noc(C)c1S(=O)(=O)Nc1cccc(CO)c1 ?
FMDV antiviral: inactive; HCMV inh: inactive

How did Cc1ccccc1Nc1c(-c2ccc(Cl)cc2)nc2c(C)cccn12 do in these assays?
VACV mCherry inh: inactive; FMDV antiviral: inactive; MARV entry inh: inconclusive; HCMV inh: inactive; LASV entry inh: inactive; VACV Venus inh: inactive

How did O=C(/C=C/Nc1ccc(Br)cn1)c1cccc(OC(F)F)c1 do in these assays?
FMDV antiviral: inactive; HCMV inh: inactive

Results for COc1ccc(/C=C2\SC(=S)N(CCC(=O)N3CCCCC3CCO)C2=O)cc1 (centres undefined) ?
FMDV antiviral: inconclusive; HCMV inh: -84.0

Results for Cc1ccc(C(=O)Nc2ncc([N+](=O)[O-])s2)cc1 ?
FMDV antiviral: 8.9µM; HCMV inh: -70

How did CCOC(=O)C1CCCN(CC(=O)N2CCCc3c2c(=O)oc2ccc(OCc4ccccc4)cc32)C1 (centres undefined) do in these assays?
VACV mCherry inh: inactive; FMDV antiviral: inactive; MARV entry inh: inactive; HCMV inh: inactive; LASV entry inh: inactive; VACV Venus inh: inactive

What do the screens show for `O=C1[C@H](Cc2ccccc2)NC/C=C\C[C@H](c2ccc(Cl)cc2)N1Cc1ccc(Cl)cc1`?
VACV mCherry inh: inactive; VACV Venus inh: inactive

Results for COc1ccc(CC(N)c2csc(Nc3nccc(C(F)(F)F)n3)n2)cc1 (centres undefined) ?
VACV mCherry inh: inactive; FMDV antiviral: inactive; HCMV inh: inactive; VACV Venus inh: inactive

Results for CC1CN(c2ccc(C(F)(F)F)cc2[N+](=O)[O-])CCN1S(C)(=O)=O (centres undefined) ?
VACV mCherry inh: inactive; FMDV antiviral: inconclusive; MARV entry inh: inactive; HCMV inh: inactive; LASV entry inh: inactive; VACV Venus inh: inactive

Results for O=S(=O)(c1ccc(-c2nnc(SCc3nnc(-c4ccccc4)o3)o2)cc1)N1CCCC1 ?
FMDV antiviral: inactive; MARV entry inh: inactive; HCMV inh: inactive; LASV entry inh: inactive

How did O=C(CSc1nnc(-c2ccncc2)n1Cc1ccco1)Nc1nc(-c2ccccc2)cs1 do in these assays?
VACV mCherry inh: inactive; FMDV antiviral: 17.8µM; MARV entry inh: inconclusive; HCMV inh: inactive; LASV entry inh: inactive; VACV Venus inh: inactive

Results for COc1ccc(CNS(=O)(=O)c2ccc3c(c2)CCN3C(=O)C2CC2)cc1 ?
VACV mCherry inh: inactive; FMDV antiviral: inactive; MARV entry inh: inactive; HCMV inh: -62.2; LASV entry inh: inactive; VACV Venus inh: inactive
